Laboratory results: PubChem BioAssay AID1159580 (chemical genetic matrix, 2015)
Among all 5,500 compounds or so, about 2,000 (36%) were called active. Another 18% or so got no clear call; they are omitted. Cut-off read from the data, not from the text of the source: active = normalized growth mostly below about 0.91 (no sharp cut-off); inconclusive = no clear call, values can overlap the other calls; inactive = mostly above about 0.92. The list shows a part of the results.

Assay: chemical genetic growth profiling, strain panel (AID 1159580);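 note: tested at 20 µM; growth read once vehicle control cultures reached saturation at 30 °C; 1 = growth at the plate median or of vehicle wells; lower values mean less growth of the strain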
Conditions: S. cerevisiae deletion strains, growth OD
[1] = locus YAL013W, strain DEP1, active compounds read low
[2] = locus YDR150W, strain NUM1, active compounds read low
[3] = locus YJR075W, strain HOC1, active compounds read low
[4] = locus YDL101C, strain DUN1, active compounds read low
[5] = locus YHR030C, strain SLT2, active compounds read low

Measured: normalized growth

CCNC(=O)[C@H]1O[C@@H](n2cnc3c(N)ncnc32)C(O)[C@H]1O (stereo not given in full)
inactive: [1] 1 | locus YAL040C, strain CLN3, active compounds read low 1.02 | locus YCL061C, strain MRC1 (second series), active compounds read low 1 | [2] 1 | locus YDR363W, strain ESC2, active compounds read low 1.03 | locus YER002W, strain NOP16, active compounds read low 1.01 | [3] 1 | locus YNL175C, strain NOP13, active compounds read low 1 | locus YNL197C, strain WHI3, active compounds read low 1.01 | locus YNL224C, strain SQS1, active compounds read low 0.992 | locus YOR083W, strain WHI5 (second series), active compounds read low 1.04

Cc1ccc(NS(=O)(=O)c2ccc(-c3csc(C)n3)s2)c(C)c1
inactive: locus YAR019C, strain CDC15, active compounds read low 0.977 | locus YBL105C, strain PKC1, active compounds read low 0.984 | locus YBR135W, strain CKS1, active compounds read low 0.979 | locus YBR136W, strain MEC1, active compounds read low 0.981 | locus YBR160W, strain CDC28, active compounds read low 0.983 | locus YDL017W, strain CDC7, active compounds read low 0.984 | locus YDL028C, strain MPS1, active compounds read low 0.98 | [4] 0.993 | locus YDL108W, strain KIN28, active compounds read low 0.972 | locus YDL132W, strain cdc53, active compounds read low 0.989 | locus YDL214C, strain PRR2, active compounds read low 0.904 | locus YDR052C, strain DBF4, active compounds read low 0.986 | locus YDR054C, strain cdc34, active compounds read low 0.975 | locus YDR226W, strain ADK1, active compounds read low 0.986 | locus YDR477W, strain SNF1, active compounds read low 0.885 | locus YER123W, strain YCK3, active compounds read low 0.888 | locus YER133W, strain GLC7, active compounds read low 0.883 | locus YFL009W, strain cdc4, active compounds read low 0.976 | locus YFL029C, strain CAK1, active compounds read low 0.979 | locus YFR003C, strain YPI1, active compounds read low 0.98 | locus YFR019W, strain FAB1, active compounds read low 0.934 | locus YFR028C, strain CDC14, active compounds read low 0.981 | locus YGR040W, strain KSS1, active compounds read low 0.895 | locus YGR052W, strain FMP48, active compounds read low 0.928 | locus YGR092W, strain DBF2, active compounds read low 0.913 | locus YHR079C, strain IRE1, active compounds read low 0.883 | locus YHR082C, strain KSP1, active compounds read low 0.976 | locus YHR205W, strain SCH9, active compounds read low 0.977 | locus YIL147C, strain SLN1, active compounds read low 0.982 | locus YJL095W, strain BCK1, active compounds read low 0.859 | locus YJL128C, strain PBS2, active compounds read low 0.943 | locus YJL157C, strain FAR1, active compounds read low 0.931 | locus YJR016C, strain ILV3, active compounds read low 0.983 | locus YJR066W, strain TOR1 (second series), active compounds read low 0.826 | locus YJR066W, strain TOR1, active compounds read low 0.936 | locus YKL048C, strain ELM1, active compounds read low 0.957 | locus YKL067W, strain YNK1, active compounds read low 0.898 | locus YKL101W, strain HSL1, active compounds read low 0.894 | locus YKL193C, strain SDS22, active compounds read low 0.985 | locus YKL203C, strain TOR2, active compounds read low 0.92 | locus YLR133W, strain CKI1, active compounds read low 0.902 | locus YLR403W, strain SFP1, active compounds read low 0.912 | locus YML070W, strain DAK1, active compounds read low 0.856 | locus YMR001C, strain CDC5, active compounds read low 0.977 | locus YMR205C, strain PFK2 (second series), active compounds read low 0.915 | locus YMR277W, strain FCP1, active compounds read low 0.98 | locus YNL006W, strain LST8, active compounds read low 0.978 | locus YNL020C, strain ARK1, active compounds read low 0.898 | locus YNL161W, strain CBK1, active compounds read low 0.982 | locus YNL183C, strain NPR1, active compounds read low 0.893 | locus YNL207W, strain RIO2, active compounds read low 0.975 | locus YNL222W, strain SSU72, active compounds read low 0.986 | locus YNL307C, strain MCK1 (second series), active compounds read low 0.887 | locus YOL078W, strain AVO1, active compounds read low 0.983 | locus YOL136C, strain PFK27, active compounds read low 0.915 | locus YOR061W, strain CKA2, active compounds read low 0.84 | locus YOR119C, strain RIO1, active compounds read low 0.93 | locus YOR231W, strain MKK1, active compounds read low 0.806 | locus YOR329C, strain SCD5, active compounds read low 0.98 | locus YPL031C, strain PHO85, active compounds read low 0.892 | locus YPL153C, strain RAD53, active compounds read low 0.937 | locus YPL204W, strain HRR25, active compounds read low 0.881 | locus YPL209C, strain IPL1, active compounds read low 0.982 | locus YPR025C, strain CCL1, active compounds read low 0.981 | locus YPR106W, strain ISR1, active compounds read low 0.988 | locus YPR111W, strain DBF20, active compounds read low 0.962 | strain NNK1, active compounds read low 0.974 | strain TSCII, active compounds read low 0.975
active: [5] 0.647 | locus YLR113W, strain HOG1, active compounds read low 0.676 | locus YPL256C, strain CLN2, active compounds read low 0.715

Cc1nc(-c2ccc(S(=O)(=O)N3CCN(c4ncnc5scc(-c6ccccc6)c45)CC3)s2)cs1
inactive: [1] 1.02 | locus YBR229C, strain ROT2, active compounds read low 1 | locus YCL061C, strain MRC1, active compounds read low 1.01 | [4] 1 | [2] 0.936 | locus YEL061C, strain CIN8, active compounds read low 0.995 | locus YGR078C, strain PAC10, active compounds read low 1.01 | [5] 1.04 | locus YHR087W, strain rtc3, active compounds read low 1.02 | locus YJL187C, strain SWE1, active compounds read low 1.02 | locus YJR043C, strain POL32, active compounds read low 1.01 | [3] 1.02 | locus YLR039C, strain RIC1, active compounds read low 1.03 | locus YLR058C, strain SHM2 (second series), active compounds read low 1.01 | locus YLR085C, strain ARP6, active compounds read low 1.05 | locus YLR262C, strain YPT6, active compounds read low 1.02 | locus YML094W, strain GIM5, active compounds read low 1.02 | locus YMR219W, strain ESC1, active compounds read low 1.01 | locus YMR263W, strain SAP30, active compounds read low 1.03 | locus YMR307W, strain GAS1, active compounds read low 0.952 | locus YNL153C, strain GIM3, active compounds read low 1 | locus YNL298W, strain CLA4 (second series), active compounds read low 1.03 | locus YNL322C, strain KRE1, active compounds read low 1.01 | locus YNR030W, strain Alg12, active compounds read low 1.01 | locus YOL006C, strain TOP1, active compounds read low 0.997 | locus YPL055C, strain LGE1, active compounds read low 0.897 | locus YPL241C, strain CIN2, active compounds read low 1.05 | locus YPR135W, strain CTF4, active compounds read low 0.993
